Compound activity as filed in PubChem.
Shown are actives, neighbours in structure and some others; about 2.8% of the full set was active somewhere.
IP6K1 inh – IP6K1 kinase inhibition | activity change, % (series mostly up to about 58 µM) | 140,000 tested, 0.81% active | IP6K1 kinase, ADP-Glo luminescence, 2 h; active compounds read low | Q92551; in the data active = activity change below about -25%; note: % is set by controls: 0 for no effect and ±100 for the full control effect
Target sequence (Q92551 whole entry, looked up): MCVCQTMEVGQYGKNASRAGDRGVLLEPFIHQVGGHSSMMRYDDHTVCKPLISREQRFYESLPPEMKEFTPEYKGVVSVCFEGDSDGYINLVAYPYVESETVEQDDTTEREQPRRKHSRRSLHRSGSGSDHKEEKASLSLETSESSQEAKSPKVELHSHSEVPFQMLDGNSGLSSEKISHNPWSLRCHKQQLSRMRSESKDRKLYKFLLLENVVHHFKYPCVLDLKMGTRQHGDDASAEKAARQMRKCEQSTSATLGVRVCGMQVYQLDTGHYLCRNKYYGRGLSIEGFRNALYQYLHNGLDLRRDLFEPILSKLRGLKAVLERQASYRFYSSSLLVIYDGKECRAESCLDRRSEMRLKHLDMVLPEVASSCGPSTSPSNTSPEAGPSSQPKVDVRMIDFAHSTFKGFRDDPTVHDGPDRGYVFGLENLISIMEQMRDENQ
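ADP-Glo luminescence measures ADP made by human IP6K1 during a 2 h RT reaction with ATP/IP6 (mix at 1.3 mM/130 uM); top library doses 57.5 and 19.1 uM final.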
KDM5B inhibitor – KDM5B demethylase inhibition; Q9UGL1; KDM5B demethylase, FDH-coupled NADH fluorescence (FDH is formaldehyde dehydrogenase); Potency, µM (highest dose often 57.7 µM), hits mostly inhibitors; 220,000 tested, 2.6% active; active = well fitted inhibition curve with a large enough effect; inconclusive = small, poorly fitted or top-dose-only effect; inactive = no such curve, though single readings can be large or run the other way; note: potency is the fitted concentration of half-maximal effect; 0% is about no effect; nearly all actives have a fitted effect of over 70% in size
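Coupled FDH/NAD⁺ fluorescence readout. KDM5BΔAP 200 nM final; compound titration, 10 min RT preincubation; substrate mix 12.5 µM H3K4me3, 25 µM 2-OG, 50 µM Fe(II), 100 µM ascorbate, 0.25 mM NAD⁺, 0.25 U/mL FDH; ΔRFU over 30 min.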
Starred values were filed as active, the others as inactive; i = inactive; ? = inconclusive; . = no result given.

SMILES | IP6K1 inh | KDM5B inhibitor
CC(=O)Nc1ccc(NC(=O)C2CC(=O)Nc3cc(F)ccc32)cc1 (stereo not drawn) | . | i
Cc1ccc2c(C(=O)N3CCN(c4ccccc4F)CC3)cc(NC(=O)C(C)C)cc2n1 | 6 | ?
CNC(=O)c1cc(C)nc2onc(C3CCN([S+](C)(=O)[O-])C3)c12 (stereo not drawn) | 1 | .
Cc1c(-c2ccccc2)[nH]c2c(CNC(=O)CN3C(=O)CNC3=O)cc(Cl)cc12 | -8 | ?
Cc1ccc(-c2ncc(NC(=O)c3ccc(F)c(F)c3)cn2)cc1 | -6 | ?
CN(Cc1ccccc1)[C@@H]1C[C@@H]2COCC[C@]2(c2ccccc2)C1 | 23 | .
Fc1ccc(-c2ccnc3ncnn23)cc1 | 9 | 28µM*
COc1ccc(-c2ccc3ncn(Cc4ccccn4)c(=O)c3n2)cc1F | 5 | 35µM*
O=C(NCCc1ccc(Cl)cc1)c1nc(-c2ccccc2)c2ccccn12 | 9 | 28µM*
COc1ccc(-c2c(NC(=O)c3cccc(OC)c3)sc3ccccc3c2=O)cc1 | . | i
COc1ccc(NC(=O)c2ccnc(-c3nnc4ccc(Nc5ccccc5)nn34)c2)cn1 | -11 | 32µM*
O=C(NCc1nnc2ccc(-c3ccc(Cl)cc3)nn12)c1ccc(F)c(F)c1 | 13 | 32µM*
CCCOc1nccnc1NC1CCN(C(=O)NCC)CC1 | 3 | 28µM*
O=C(NCc1ccccc1)C1CCCN(Cc2cccc(-c3cccs3)c2)C1 (stereo not drawn) | 10 | .
COc1ccc(C(=O)N2CCC3(CC2)N=C(c2ccc(Cl)cc2)NO3)cc1 | -1 | 32µM*
O=C(CCNC(=O)N1CCN(C(=O)c2cc3ccccc3[nH]2)CC1)N1CCCC1 | . | i
CC(Sc1ncccn1)C(=O)c1ccc(F)cc1 (stereo not drawn) | . | i
NC(=O)Cn1ccc2cc(OCC3CCN(C(=O)CC4CC4)CC3)cnc21 | -12 | 35µM*
Cc1ncoc1C(=O)NCC1Cn2cccc2CN1Cc1ccccc1 (stereo not drawn) | -10 | 28µM*
N#Cc1cccc(-c2cn3cc(C(=O)NC4CCCCC4)nc3s2)c1 | 13 | .
O=C(NCc1ccncc1)c1cc(C2CC2)nc2onc(C3CCCN3)c12 (stereo not drawn) | 9 | 79µM*
O=C(NCc1cccc(Cl)c1)c1ccc2nnc(-c3cc(C(F)(F)F)cc(C(F)(F)F)c3)n2c1 | -2 | .
Cn1ncc2c(N)nc(NC3CC(c4cc(=O)[nH]c(C5CC5)n4)C3)nc21 (stereo not drawn) | 8 | 20µM*
O=C(NC1(c2cccc(Cl)c2)CCC1)NC1(c2cccc(Cl)c2)CCC1 | . | i
CCCc1nc(N2CCN(CC(=O)N3CCCC3)CC2)c(C#N)c2c1CCC2 | . | i
SMILES | IP6K1 inh | KDM5B inhibitor
Cn1c(=O)c2nc(SCC(=O)NCc3ccc(F)cc3)n(C)c2n(C)c1=O | . | i
Cc1ccc(-c2ccc3nnc(CNC(=O)c4ccc(C#N)cc4)n3n2)cc1C | -4 | ?
CCc1ccc(CN2CC3ON=C(C(=O)O)C3C2)cc1 (stereo not drawn) | -2 | 112µM*
Cc1ccc(C(=O)N2CCCC3(C2)Nc2cccnc2NC3=NCc2ccccc2)cn1 (stereo not drawn) | 1 | 28µM*
NC(=O)C1CCN(C(=O)CCC(=O)N2CCN(C(=O)c3cc4ccccc4[nH]3)CC2)CC1 | . | i
CC(C)CNc1ccc2c(n1)C(C)(C(=O)N1CCOCC1)CN(Cc1ccccc1)C2 (stereo not drawn) | -7 | 32µM*
CCOc1ccc(C(C)=O)cc1COC(=O)c1ccc(C(N)=O)cc1 | . | i
COc1cc(O)c2c(=O)cc(-c3ccccc3)oc2c1 | . | i
O=C(CCc1ncc(-c2ccccc2Cl)o1)N1CCN(S(=O)(=O)c2ccccc2)CC1 | . | i
Cn1ncc2c(C(=O)NCc3ccc(C(F)(F)F)cc3)cc(-c3cccc(F)c3)nc21 | 1 | .
CCN(CC)C(N)=S | . | i
CC(NC(=O)C1CCCO1)C(=O)N1CCN(c2ccccn2)CC1 (stereo not drawn) | 25 | 25µM*
COc1cccc(-c2c(C(=O)NC3CCCCC3)nc3sccn23)c1 | -8 | .
O=C(Cc1c[nH]c2ncc(-c3cccc(CO)c3)cc12)NCc1cccnc1 | -10 | 32µM*
Cc1ccc(-c2cc(C(=O)OC(C)C(N)=O)c3ccccc3n2)c(C)c1 (stereo not drawn) | . | i
COC(=O)[C@@H]1Cc2c([nH]c3ccccc23)[C@H]2C[C@@H](NCc3ccccc3)C[C@@H](c3ccccc3F)N21 | -12 | 4.5µM*
COc1ccc(C(=O)Nc2ccc(-c3noc([C@@H]4CCCN4Cc4ccc(OC(F)(F)F)cc4)n3)cn2)cc1 | -2 | ?
CCOC(=O)c1ccc(NC(=O)CCc2nc3cccnc3n2Cc2cccs2)cc1 | 19 | ?
Cc1ccc(NC(=O)CC2Sc3ccc(C(F)(F)F)cc3NC2=O)cc1Cl (stereo not drawn) | . | i
O=C(c1ccc(C(F)(F)F)cc1)N1CCC(C(=O)N2CCC(c3ccccc3)CC2)CC1 | 16 | .
COc1ccc(C(=O)NC2CCCCC2)cc1C | . | i
CCc1ccc(C(=O)c2sc(Nc3cccc(SC)c3)nc2N)cc1 | . | i
CN(C)CCCNC(=O)CCNc1nc(Cl)nc2nc[nH]c12 | . | i
CSc1ccc(C2N=C(N)Nc3nc4ccccc4n32)cc1 (stereo not drawn) | . | i
Brc1ccc(-c2ccnc3ncnn23)s1 | -4 | i
SMILES | IP6K1 inh | KDM5B inhibitor
CN(C)c1ncc2c(n1)C(C)(C(=O)Nc1cccc(F)c1)CCC2 (stereo not drawn) | 11 | 32µM*
Cc1ccc(C(=O)N2CCC3(CC2)N=C(c2cccc(Br)c2)NO3)cc1 | -13 | 32µM*
COc1ccc(C(=O)N2CC(Oc3ccccc3-c3nc(-c4ccccc4)no3)C2)cc1 | 17 | 25µM*
c1ccc(-c2nc(CSc3nnnn3C3CCCCC3)co2)cc1 | . | i
CCC(CC)NC(=O)COC(=O)c1ccc2ccccc2n1 | . | i
Cn1nc(C(=O)Nc2cc(-c3cccc(Cl)c3)no2)c2c1-c1ccccc1OC2 | . | i
COc1ccccc1-c1cc2c(ccn2CC2CCN([S+](C)(=O)[O-])CC2)c(N2CCOCC2)n1 | -4 | ?
O=C(NCCc1ccc(Cl)cc1)C1CCc2nnc(-c3cccc(C(F)(F)F)c3)n21 (stereo not drawn) | 5 | .
Cc1ccc(C(=O)NN=C2CCC(C(C)(C)C)CC2)cc1 (stereo not drawn) | . | i
CNC(=O)c1cc(C2CC2)nc2c1c(C1CCN(C(=O)OC)C1)nn2C (stereo not drawn) | 6 | .
Cc1cnn(CC(=O)N2CCC3(CC2)CN(c2ncccn2)CC3CO)c1 (stereo not drawn) | 4 | 35µM*
CN(C)CCNC(=O)c1ccc2c(c1)C1(CCN(CC3CC3)C1)CN2Cc1ccccc1 (stereo not drawn) | -4 | 35µM*
COCCn1c(C)nnc1-c1cc(-c2cccc(N(C)C)c2)ccn1 | -12 | i
CCOc1cccc(-c2noc(-c3nnn4c3COC(c3ccc(Cl)cc3)C4)n2)c1 (stereo not drawn) | 0 | 22µM*
O=C(c1cc[nH]c(=O)c1)N1C[C@@H](COCC2CC2)[C@H](c2ccccn2)C1 | 6 | 28µM*
COC(=O)c1cc(/C=C(/C#N)c2nc3ccccc3[nH]2)oc1C | . | i
Cn1nc(-c2nc(C3CCOC3)no2)cc1-c1ccccc1 (stereo not drawn) | -4 | i
COc1ncccc1-c1cnc2[nH]cc(CC(=O)Nc3nc(C)cs3)c2c1 | -17 | i
